Screens: PubChem BioAssay, The Scripps Research Institute Molecular Screening Center
DAX1 inh-1: DAX1 (NR0B1) inhibition, primary screen. HEK293T StAR-luciferase reporter, SF-1/DAX-1 repression relief. 370,000 compounds, 1.1% hits. inhibition, % at 6.8 µM;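 active = inhibition above the mean over all tested compounds plus 3 SD, cut at about 3.6% in these data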;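 also: higher inhibition means more luminescence from relief of DAX-1 repression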
hgDAF-12 ag: agonists of H. glycines DAF-12 nuclear receptor. activation, % at 6.8 µM. AID 687014. 370,000 compounds, 1.8% hits. HEK293 GAL4-hgDAF12 UAS-luciferase reporter, agonist luminescence; normalized to butyrate control;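 active = activation above a cutoff set at the mean of all screened compounds plus 3 SD, cut at about 10% in these data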
GAA850 FXN act: frataxin GAA850 promoter activation; HEK293 lucGAA850 FXN promoter luciferase reporter, 24 h; percent of 10 µM SAHA response; activation, % at 6 µM; 360,000 compounds, 0.56% hits;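 active = activation above the average of all compounds screened plus 3 SD, cutoff fixed separately per campaign, cut at about 7.5% in these data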
DAX1 inh-2: NR0B1 (DAX1) inhibition; P51843; 340,000 compounds, 0.99% hits; inhibition, % at 6.75 µM; HEK293 Gal4-DAX1 luciferase reporter, luminescence;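 active = inhibition above the mean over all tested compounds plus 3 SD, cut at about 4.2% in these data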;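 also: inhibition shows as a rise in luminescence from relieved DAX1 repression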
Target sequence (P51843 207-470 limits assumed): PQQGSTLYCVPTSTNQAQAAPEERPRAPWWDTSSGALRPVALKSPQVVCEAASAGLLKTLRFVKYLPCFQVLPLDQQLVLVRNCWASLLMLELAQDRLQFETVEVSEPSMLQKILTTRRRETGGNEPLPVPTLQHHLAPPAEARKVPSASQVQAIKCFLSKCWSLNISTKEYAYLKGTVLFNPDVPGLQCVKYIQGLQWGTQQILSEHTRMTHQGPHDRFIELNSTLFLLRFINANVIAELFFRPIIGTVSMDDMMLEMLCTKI
hcDAF-12 act: activates DAF-12 receptor from parasite H. contortus; 370,000 compounds, 1.4% hits; activation, % at 6.8 µM; HEK293 hcDAF-12 lit1-tk-luc reporter, luminescence; 0% DMSO, 100% Δ7-dafachronic acid;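 active = activation above the mean of all tested compounds plus 3 SD, cut at about 5.5% in these data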
ssDAF-12 act: S. stercoralis DAF-12 activation, primary screen; AID 652126; 370,000 compounds, 1% hits; activation, % at 6.8 µM; HEK293 ssDAF-12/GRIP1 lit1-tk-luc reporter, luminescence; % of 3 µM dafachronic acid response;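 active = activation above the mean over all tested compounds plus 3 SD, cut at about 0.9% in these data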
Large screens that a line does not name were inactive; ! = repeats disagree. Sampled rows, rich in hits. Any-hit rate of the full collection: about 4.5%.

CC(CCN1CCC(C(O)(c2ccccc2)c2ccccc2)CC1)Oc1cccc(Cl)c1 (stereo unspecified)	none (no result: GAA850 FXN act, DAX1 inh-2)
CCc1ccc(N(CC(=O)Nc2ccccc2C(=O)N2CCOCC2)S(C)(=O)=O)cc1	ssDAF-12 act 1.5
CCOC(=O)c1[nH]c2ccccc2c1NC(=O)CN(C)C	none
CC(C)NC(=O)C1CCN(c2cncnc2)CC1	none (no result: GAA850 FXN act, DAX1 inh-2)
COC(=O)[C@H](CC(C)C)N(CCc1cn(Cc2ccccc2)nn1)S(=O)(=O)c1ccccc1Br	none (no result: GAA850 FXN act, DAX1 inh-2)
Cc1cc(NC(=O)CSc2ccc(-c3cccc([N+](=O)[O-])c3)nn2)no1	DAX1 inh-1 4.0
Cc1cc2sc3ccccc3c(=O)c2c(C)c1O	ssDAF-12 act 1.1
C(=N\Nc1nc(-c2ccccc2)cs1)/c1ccco1	hgDAF-12 ag 13
O=c1[nH]c(-c2ccc3c(c2)OCO3)nc2c1sc(=S)n2-c1ccccc1	ssDAF-12 act 1.0
CCOC(=O)Cc1nnc(NC(=O)COc2ccc(OC)cc2)s1	DAX1 inh-2 4.7
CCOC(=O)C1=C(C)NC2=C(C(=O)CC(c3cccs3)C2)C1c1cccs1 (stereo unspecified)	none
Nc1ccc2oc(-c3cc(Br)ccc3Cl)nc2c1	none (no result: DAX1 inh-1, hgDAF-12 ag, hcDAF-12 act, ssDAF-12 act)
COc1ccc(C(CNC(=O)c2cccc(S(=O)(=O)Nc3ccc(F)cc3)c2)N2CCCC2)cc1 (stereo unspecified)	DAX1 inh-1 3.6
COc1ccc(NC(=O)CS(=O)(=O)Cc2nc(-c3ccc(C)cc3)oc2C)cc1	none
COC(=O)[C@]12C[C@H](CC(=O)NCCc3ccccc3OC)C(=O)N(CCC3=CCCCC3)C1=C[C@H](C(C)C)O[C@@H]2C1CC1	none (no result: GAA850 FXN act, DAX1 inh-2)
O=C(CSc1nnc(-c2ccc(Cl)cc2)n1Cc1ccco1)Nc1ccc(S(=O)(=O)Nc2nccs2)cc1	none (no result: GAA850 FXN act, DAX1 inh-2)
COC(=O)[C@H](C(C)C)N1Cc2nnn(Cc3ccccc3)c2C=CS1(=O)=O	none (no result: GAA850 FXN act, DAX1 inh-2)
CCCN(C(=O)c1nc2nc(C)cc(C)n2n1)c1c(N)n(Cc2ccccc2)c(=O)[nH]c1=O	DAX1 inh-1 3.8
Cc1ccc(S(=O)(=O)SC/C=C/CSS(=O)(=O)c2ccc(C)cc2)cc1	DAX1 inh-2 5.5
Cc1nc2nc(-c3cccnc3)nn2c(C)c1Cl	none
Cc1cccc(-c2noc(C3CCCCC3)n2)c1	none
CCOC(=O)[C@]12CCC=C1N(Cc1ccc(Cl)cc1Cl)C(=O)[C@H](CC(=O)N1CCC(c3ccccc3)CC1)C2	none (no result: GAA850 FXN act, DAX1 inh-2)
c1ccc2c(c1)oc1c(Nc3ccc(CN4CCOCC4)cc3)ncnc12	hgDAF-12 ag 10.8
COc1ccc(NC(=O)CSCC(=O)NCc2ccco2)cc1	DAX1 inh-1 4.3
O=[N+]([O-])c1ccc(N/N=C/c2cccs2)nc1	hgDAF-12 ag 11.1, DAX1 inh-2 6.0
CC(Cc1ccccc1)=NNc1ccc([N+](=O)[O-])cc1[N+](=O)[O-]	ssDAF-12 act 2.4
Cc1ccc(S(=O)(=O)n2ccc(-c3c(-c4ccc(Cl)cc4)noc3C)n2)cc1	none (no result: GAA850 FXN act, DAX1 inh-2)
C=CCc1ccccc1OCCSc1nc2ccc([N+](=O)[O-])cc2s1	ssDAF-12 act 2.0
CCOC(=O)C1CCCN(C(=O)c2ccc3oc(Cc4ccccc4)nc3c2)C1 (stereo unspecified)	hgDAF-12 ag 11
CCCOc1nccc2c1n(C)c(=O)n2C	none (no result: GAA850 FXN act, DAX1 inh-2)
COc1ccc(/C=N/NC(=O)c2cccs2)c2ccccc12	hgDAF-12 ag 11
Cc1cc(NC(=O)CSc2nnc(-c3ccncc3)n2C)n(-c2ccccc2)n1	DAX1 inh-2 6.0
NC(=O)c1cccc(C(N)=O)n1	DAX1 inh-2 6.1
COc1cc(C2C3=C(COC3=O)OC(C)(C)Oc3cc4c(cc32)OCO4)cc(OC)c1OC (stereo unspecified)	DAX1 inh-1 4.1
CC1(c2nnnn2Cc2ccccc2)CSCC(=O)N1Cc1cccs1 (stereo unspecified)	none (no result: GAA850 FXN act, DAX1 inh-2)
CCC(NC(=O)c1cc(COc2ccc(Cl)cc2OC)on1)c1ccncc1 (stereo unspecified)	hgDAF-12 ag 11.6
CC(C)(C)OC(=O)N1CCN(C(=O)c2[nH]cnc2C(=O)Nc2ccc(Cl)cc2)CC1	none
